High-throughput results deposited in PubChem BioAssay by National Center for Advancing Translational Sciences (NCATS).
Hits are enriched below; roughly 19% of the tested compounds scored in any of these assays.
Giardia killer = Giardia lamblia killing; Giardia lamblia trophozoite viability; activity change, % at 7.66 µM, hits read low; 340,000 tested, 0.15% active; in the data active means activity change below about -80%; inconclusive means between about -30% and that limit;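 further: parasites exposed to compound for two days anaerobically before the ATP read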
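Each well holds 100 Giardia trophozoites and compound. After two days (48 hrs) at 37 deg C in anaerobic conditions, ATP is quantified by luminescence.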
TDP1 cell CPT = growth inhibition of DT40 Tdp1-/-;hTDP1 cells with camptothecin (screen for TDP1 inhibitors). chicken DT40 Tdp1-/-;hTDP1 cells + 20 nM CPT, ATP luminescence, 48 h. Potency, µM (top dose mostly 46.2 µM), usual class: inhibitors. 420,000 tested, 12% active. AID 686979; further: nearly all actives have a fitted effect of over 55% in size
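Chicken DT40 Tdp1-/- cells stably complemented with human TDP1 were seeded at 400 cells/well in medium containing 20 nM camptothecin, exposed to pin-transferred compounds, and grown at 37 °C for at least 48 hr. Viability was read as ATP luminescence.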
TDP1 block = inhibitors of human tyrosyl-DNA phosphodiesterase TDP1; Potency, µM (highest dose often 130 µM), most hits filed as inhibitors; Q9NUW8; 350,000 tested, 0.28% active; recombinant TDP1, AlphaScreen DNA substrate cleavage; further: nearly all actives have a fitted effect of over 40% in size
Target sequence (Q9NUW8 whole entry, looked up): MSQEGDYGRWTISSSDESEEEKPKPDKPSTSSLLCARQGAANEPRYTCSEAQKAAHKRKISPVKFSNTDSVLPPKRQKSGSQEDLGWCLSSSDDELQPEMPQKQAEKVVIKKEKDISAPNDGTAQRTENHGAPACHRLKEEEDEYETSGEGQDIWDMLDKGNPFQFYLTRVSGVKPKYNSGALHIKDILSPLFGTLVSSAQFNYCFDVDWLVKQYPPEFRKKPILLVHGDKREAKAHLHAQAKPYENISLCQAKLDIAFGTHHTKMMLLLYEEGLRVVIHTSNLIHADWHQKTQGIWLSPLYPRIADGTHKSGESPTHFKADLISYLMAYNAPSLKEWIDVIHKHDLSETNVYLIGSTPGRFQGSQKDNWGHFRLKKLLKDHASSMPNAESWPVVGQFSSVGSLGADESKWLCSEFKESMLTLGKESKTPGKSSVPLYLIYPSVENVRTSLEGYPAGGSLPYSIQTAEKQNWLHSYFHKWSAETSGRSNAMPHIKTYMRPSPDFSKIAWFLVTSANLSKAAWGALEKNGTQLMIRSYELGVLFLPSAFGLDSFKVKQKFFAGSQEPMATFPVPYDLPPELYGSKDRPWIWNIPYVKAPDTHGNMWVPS
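AlphaScreen read-out: signal falls as enzyme removes the 3' tyrosine-FITC from a 5'-biotinylated DNA oligo (15 nM, 5 min, RT). Enzyme was E. coli-made recombinant Tdp1 at 1 nM, exposed to compound for 15 min beforehand; beads 10 ug/ml, 10 min.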
IL-1B inflam inh = inhibitors of inflammasome signaling (IL-1 beta secretion). THP-1 LPS/ATP IL-1B secretion, AlphaLISA, 16 h; active compounds read low. activity change, % at 57.5 µM. 360,000 tested, 4.7% active; in the data active means activity change below about -50%; inconclusive means mostly about -30% to -49%
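Secreted IL-1B measured by AlphaLISA bead assay after 16 h compound exposure of THP-1 cells; compounds (final up to 57.5 uM) added 1 h before LPS (250 ng/mL) and ATP (1.25 mM) stimulation; lower signal means less secretion.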
ELG1 DNA repair = inhibitors of ELG1-dependent DNA repair in HEK293T cells. HEK293T ELG1-luciferase reporter, luminescence, 16 h; DNA damage induced by 5-fluorouridine. Potency, µM (top dose mostly 46.1 µM), most hits filed as inhibitors. 330,000 tested, 2.3% active; further: nearly all actives have a fitted effect of over 55% in size
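Reporter activity after DNA damage by 5-fluorouridine is monitored. Compound-treated cells incubate 16 hr at 37 °C, then ONE-Glo is added for 30 min before luminescence reading.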
TDP1 cell noCPT = qHTS for Inhibitors of human tyrosyl-DNA phosphodiesterase 1 (TDP1): qHTS in cells in absence of CPT; DT40 Tdp1-/- hTDP1 cells, no CPT, ATP luminescence, 48 h; Potency, µM (series often up to 46.2 µM), most hits filed as inhibitors; 420,000 tested, 15% active; further: nearly all actives have a fitted effect of over 55% in size
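A cellular qHTS used chicken DT40 cells lacking endogenous Tdp1 but carrying stably transfected human TDP1. Compounds were applied without camptothecin, and cell growth kinetics were judged by ATP-dependent luminescence after ≥48 hr.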
A number is an active result; – = inactive; ? = inconclusive; · = no result given; [ ] = another dose, or the depositor's remark. Unless noted, the call rests on the fitted dose curve; in most records, active means well fitted curve in the direction sought with a large enough effect; inconclusive means small, poorly fitted or top-dose-only effect, or another doubt; inactive means no such curve, though single readings can be large; an effect the other way counts as inactive or inconclusive.

SMILES | Giardia killer | TDP1 cell CPT | TDP1 block | IL-1B inflam inh | ELG1 DNA repair | TDP1 cell noCPT
NC(COCc1ccccc1)c1csc(Nc2ccc(S(N)(=O)=O)cc2)n1 (stereo unspecified) | · | ? | · | – | · | ?
CC(C)(C)N(Cc1ccccc1)C(=O)COC(=O)/C=C/c1ccc2c(c1)OCO2 | – | – | – | – | – | –
Cc1ncc([N+](=O)[O-])n1CCOC(=O)C12CC3CC(CC(C3)C1)C2 | ? | – | – | ? | – | –
Cc1ccc(CCNC(=O)CN2C(=O)COc3ccc(S(=O)(=O)N4CCOCC4)cc32)cc1 | ? | – | – | – | – | –
COc1ccc(C(=O)C=Cc2cccs2)c(O)c1 | – | ? | · | -54 | · | ?
CC(C)OP(=O)(OC(C)C)C1(O)C(=O)Nc2ccccc21 (stereo unspecified) | – | – | – | – | – | –
CC(=O)Nc1ccc(-c2csc(Nc3ccccn3)n2)cc1 | – | ? | · | – | ? | –
Cc1ccc(-n2nc3c(=O)n(CCCC(=O)NCc4ccc(Cl)cc4)nc(C)c3c2C)cc1 | – | 23.1µM | – | – | ? | 13µM
Cc1ccc2c(n1)sc1c(-c3ccc(Br)cc3)c(C#N)c(N)nc12 | – | ? | – | – | – | 18µM
COc1ccc(SCC(Cc2ccccc2)N2CCN(CC(C)C)CCC2=O)cc1 (stereo unspecified) | – | · | · | · | · | ·
CC1(C(=O)NS(=O)(=O)C2CC2)CCN(C(=O)c2cc(F)cc(F)c2)C1 (stereo unspecified) | · | – | · | – | · | –
Cc1ccc(C(=O)Nc2cccc(C(F)(F)F)c2)cc1Nc1ccccn1 | – | 21µM | – | – | – | 16µM
COc1ccc(NC(=O)C2=C(C)Nc3nc(SCc4ccccc4)nn3C2c2cc(OC)ccc2OC)cc1 (stereo unspecified) | · | ? | – | · | · | ?
CC1=C(C(=O)Nc2ccc(C)cc2C)C(c2ccccc2)n2nc(SCC(=O)c3ccc(C)cc3)nc2N1 (stereo unspecified) | · | – | – | · | · | –
CCOC(=O)CC(NC(=O)c1cc2c(=O)n3cccc(C)c3nc2s1)c1ccc(OCC)c(OC)c1 (stereo unspecified) | · | – | – | · | · | –
CC1(Cc2ccc(Cl)cc2)C(=O)Nc2ccc(-c3ccc(F)c(Cl)c3)cc21 (stereo unspecified) | · | ? | · | – | · | ?
CCOC(=O)[C@]12CCCC=C1N(CCC1=CCCCC1)C(=O)[C@H](CC(=O)NCCC(C)C)C2 | · | 15µM | · | – | · | 12µM
CN1C(=O)/C(=C\c2ccccc2OCc2ccccc2)SC1=S | – | – | · | – | – | –
Cc1nc(Cl)sc1C(=O)Nc1ccc(F)cc1 | – | – | · | – | · | –
O=C(NNC(=S)NC(=O)c1ccc(F)cc1)c1cccnc1 | – | ? | – | – | – | 18µM
NC(=O)CC(NC(=O)Cc1ccc(Cl)cc1)c1ccc(N2CCC(Cc3ccccc3)CC2)c([N+](=O)[O-])c1 (stereo unspecified) | – | ? | · | – | – | ?
COc1ccccc1CC(=O)Nc1ccc(-c2noc(COc3cccc(C)c3C)n2)cc1 | – | 18µM | – | – | ? | 13µM
Cc1cc(OCC(=O)NCCc2c[nH]c3ccccc23)c2c(C)cc(=O)oc2c1 | – | ? | · | -90 | ? | ?
CCCCCCCCCCCCC/C=C\[C@@H](O)[C@@H](N)CO | · | – | – | · | · | ?
Cc1cccc(NC(=O)CCS(=O)(=O)c2ccc(Cl)cc2)c1 | – | – | · | – | – | –
SMILES | Giardia killer | TDP1 cell CPT | TDP1 block | IL-1B inflam inh | ELG1 DNA repair | TDP1 cell noCPT
CN(CCCC1CCCC1)C(=O)c1cc(COc2c(F)cccc2F)on1 | – | – | 79µM | – | – | –
Cc1ccc(C)c(NC(=O)c2ccc3c(c2)N(Cc2ccc(F)cc2)C(=O)CS3=O)c1 (stereo unspecified) | – | – | – | – | ? | –
O=C(Nc1ccc2c(c1)OCCO2)c1cc2sccc2n1Cc1ccc(F)cc1 | – | ? | – | · | ? | ?
CCOc1ccc(-c2nc(C#N)c(NCc3ccc4c(c3)OCO4)o2)cc1 | – | ? | – | – | ? | 14.6µM
COc1ccc2cc(C(=O)NCc3ccc4c(c3)CCN4C(=O)c3ccc(F)cc3)[nH]c2c1 | · | 21µM | – | · | · | 18µM
C#Cc1cccc(Nc2nc(NCCOC)nc3ccsc23)c1 | · | 16µM | · | – | · | 21µM
CCOC(=O)c1c(NC(=O)COC(=O)CCOc2ccccc2C)sc(C(=O)NC)c1C | – | 23µM | · | – | ? | ?
Cc1ccc(S(=O)c2ccc([N+](=O)[O-])c3nonc23)cc1 (stereo unspecified) | · | 2.6µM | · | ? | · | 3.3µM
Cc1nn(-c2ccc([N+](=O)[O-])cc2)c2c1C(c1ccc(OC(F)F)cc1)N1C(=N2)C(=O)Nc2ccccc21 (stereo unspecified) | – | 5.17µM | – | ? | ? | 4.61µM
CCOC(=O)C1=CCN(S(=O)(=O)c2ccc(Br)cc2)C1c1cccc(C)c1 (stereo unspecified) | · | ? | · | – | · | 26µM
CCOc1ccc(-n2c(=O)c3sc4ccccc4c3n(Cc3ccc(F)cc3)c2=O)cc1 | · | – | – | · | · | ?
O=C1c2c(-c3ccc(Br)cc3)noc2CCN1Cc1cn(Cc2cccnc2)nn1 | · | ? | · | – | · | ?
Cc1ccc(NS(=O)(=O)c2ccc3nc(-c4ccccc4)[nH]c3c2)c(Br)c1 | · | 15µM | –[12.3 µM] | · | · | 23µM
O=[N+]([O-])c1ccc(O)c(/C=N/NC2=NS(=O)(=O)c3ccccc32)c1 | – | 4.1µM | – | – | ? | 0.52µM
Cc1[nH]c2ccc(C(=O)OCCN(C)C)cc2c1C | – | – | – | – | ? | –
CCC(=O)N1c2ccccc2CC1C(=O)NCCCN1CCN(c2cccc(Cl)c2)CC1 (stereo unspecified) | · | ? | – | · | · | ?
C[Si](C)(C)C#Cc1ccccc1NC(=S)Nc1ccccc1 | · | · | – | · | · | ·
CCOc1ccccc1Nc1sc(C(=O)c2ccccc2)c(N)c1S(=O)(=O)c1ccc(C)cc1 | · | ? | – | · | · | 5.8µM
CCC1=C(c2ccc(C)cc2)S(=O)(=O)N=C1N1CCC(C(=O)NCc2ccc(N(C)C)cc2)CC1 | · | 18µM | – | · | · | 23µM
CC1Cc2nc(SCC(=O)c3ccccc3)n(Cc3ccccc3)c(=O)c2S1 (stereo unspecified) | – | 10µM | – | ? | – | 10µM
CC(C)(C)C(=O)OCc1cc(=O)n2nc(C3CCCCC3)sc2n1 | · | – | – | · | · | –
C[C@H](c1ccccc1)N1C[C@@H](COCc2ccccc2)Oc2cc(N3CCC[C@H]3CO)ccc2S1(=O)=O | · | ? | · | – | · | 18.4µM
